{"source": "PubChem BioAssay (EPA / NIEHS)", "note": "Values joined by “and” are separate entries in the source; they are usually repeats but may differ in a detail not shown here. Identical values can stand only once. Records with an inconclusive call do not appear. The source holds several records for some structures; these can differ, active in one and inactive in another. Active and inactive are the calls of the source. The calls were made as follows: active = hit-call score of the fitted dose curve at least 0.9, where 1 is the maximum; inconclusive = response in the unintended direction; inactive = score below 0.9."}
{"test": "ATG_XTT_Cytotoxicity: Cytotoxicity Assessment in the Attagene TRANS-FACTORIAL HepG2 Assay (AID 2283584);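 as to AC50: XTT signal for cell number as viability in transfected HepG2 cells; cells exposed to compound for 24 h before reading; active means loss of viability signal versus DMSO baseline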", "how_it_was_run": "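Transfect HepG2 with GAL4-UAS reporter units, dose compound, incubate 24 h, then measure viable cell number by XTT. Fit concentration response against DMSO baseline.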"}
{"smiles": "Nc1ccn([C@@H]2O[C@H](CO)[C@@H](O)C2O)c(=O)n1", "note": "(some centres undefined)", "outcome": "inactive"}
{"smiles": "COc1ccc(C#N)cc1", "outcome": "inactive"}
{"smiles": "Cc1ccc(N=Nc2c(O)ccc3ccccc23)c(C)c1", "outcome": "inactive"}
{"smiles": "CCCCN(C)C", "outcome": "inactive"}
{"smiles": "CCOC=C(C(=O)OCC)C(=O)OCC", "outcome": "inactive"}
{"smiles": "O=S(=O)(c1ccc(OCc2ccccc2)cc1)c1ccccc1O", "outcome": "inactive"}
{"smiles": "O=C(O)CN(CCCN(CC(=O)O)CC(=O)O)CC(=O)O", "outcome": "inactive"}
{"smiles": "O=S(=O)(O)c1ccccc1", "outcome": "inactive"}
{"smiles": "CN(C)c1ccc(C(=C2C=CC(=[N+](C)C)C=C2)c2ccccc2)cc1", "AC50": "10.1 µM (active) and 7.71 µM (active)"}
{"smiles": "C=CC(=C)CC/C=C(\\C)CCC=C(C)C", "outcome": "inactive"}
{"smiles": "CCCCCCCCC(C)=O", "outcome": "inactive"}
{"smiles": "O=C1Cc2ccccc2N1c1c(Cl)cccc1Cl", "outcome": "inactive"}
{"smiles": "COc1cccc(O)c1", "outcome": "inactive"}
{"smiles": "NNC(=O)CCCCC(=O)NN", "outcome": "inactive"}
{"smiles": "COCC1CCC(CO)CC1", "note": "(centres undefined)", "outcome": "inactive"}
{"smiles": "C=C(c1ccc(C(=O)O)cc1)c1cc2c(cc1C)C(C)(C)CCC2(C)C", "AC50": "25.3 µM (active)"}
{"smiles": "CC1CNCC(C)O1", "note": "(centres undefined)", "outcome": "inactive"}
{"smiles": "CCOC(OCC)C(=O)c1ccccc1", "outcome": "inactive"}
{"smiles": "O=C(NCc1ncc(C(F)(F)F)cc1Cl)c1c(Cl)cccc1Cl", "outcome": "inactive"}
{"smiles": "COC1=CC(=O)C[C@@H](C)[C@]12Oc1c(Cl)c(OC)cc(OC)c1C2=O", "outcome": "inactive"}
{"smiles": "CC(C)c1c(C(=O)Nc2ccccc2)c(-c2ccccc2)c(-c2ccc(F)cc2)n1CC[C@@H](O)C[C@@H](O)CC(=O)O", "outcome": "inactive"}
{"smiles": "CC(C)CCOCCC(C)C", "outcome": "inactive"}
{"smiles": "CCc1cccc(CC)c1N(COC)C(=O)CS(=O)(=O)O", "outcome": "inactive"}
{"smiles": "CCOC(=O)c1nc(C(Cl)(Cl)Cl)n(-c2ccc(Cl)cc2Cl)n1", "outcome": "inactive"}
{"smiles": "CCCCCCCCCCCCCCCC(=O)OC", "outcome": "inactive"}
{"smiles": "CCCCCCCCCCCC[N+](C)(C)Cc1ccccc1", "AC50": "24.2 µM (active) and 31.9 µM (active)"}
{"smiles": "CC(C)(c1ccc(Oc2ccc(N)cc2)cc1)c1ccc(Oc2ccc(N)cc2)cc1", "AC50": "48.6 µM (active)"}
{"smiles": "O=C1C=CC(=O)N1c1cccc(N2C(=O)C=CC2=O)c1", "outcome": "inactive"}
{"smiles": "Cc1cccc2c1ccc1ccccc12", "outcome": "inactive"}
{"smiles": "CC(C)[C@@H]1CC[C@@H](C)C[C@H]1O", "outcome": "inactive"}
{"smiles": "C=COC(=O)C(C)(C)CCCCCC", "outcome": "inactive"}
{"smiles": "CCCC=O", "outcome": "inactive"}
{"smiles": "CCN(CCC#N)c1ccccc1", "outcome": "inactive"}
{"smiles": "Cc1ccccc1OCC(=O)O", "outcome": "inactive"}
{"smiles": "O=C1c2ccc(O)c(O)c2C(=O)c2c(O)ccc(O)c21", "outcome": "inactive"}
{"test": "TOX21_p53_BLA_p2_viability: Viability Assessment in the Tox21 HCT-116 p53 Agonism Beta-lactamase Assay, Phase 2 (AID 2283591);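 also: compound exposure lasted 16 h at 37 °C; actives lower the ATP signal meaning cytotoxicity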", "how_it_was_run": "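Cytotoxicity readout: CellTiter-Glo ATP luminescence, 30 min at room temperature, after the beta-lactamase read. Cells were HCT116 exposed 16 h at 37C to compounds pin-transferred at 217-fold dilution from DMSO stocks.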"}
{"smiles": "CN(C)c1ccc(C(=C2C=CC(=[N+](C)C)C=C2)c2ccccc2)cc1", "AC50": "1.83 µM (active)", "outcome": "inactive"}
{"smiles": "CCCCCCCCCCCCCCCC(=O)OC", "outcome": "inactive"}
{"smiles": "CCCC=O", "outcome": "inactive"}
